Test results from PubChem BioAssay AID364 (The Scripps Research Institute Molecular Screening Center, 2006).
The campaign covered roughly 3,300 compounds. About 50 (2%) were called active.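 Rule for the calls: active = concentration giving half-maximal inhibition at or below 20 micromolar; inactive = half-maximal concentration above 20 micromolar, or not dose tested.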 Not all results are given here. Results with a measured potency or affinity are listed apart.

Test: Jurkat cell viability reduction – Jurkat E6.1, NIH starter set, primary screen (AID 364);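 note: 100% = cells treated with 4 µM doxorubicin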
Conditions: Jurkat E6.1 viability, ATP luminescence, 48 h; at 4 µM; hits give high values

| Compound | inhibition |
| --- | --- |
| c1ccc(OCc2nn3c(-c4cccnc4)nnc3s2)cc1 | -5.4% (inactive) |
| CN(Cc1ccccc1)c1ncnc2ccc(Br)cc12 | 7.2% (inactive) |
| Clc1ccc(-n2ncc3c(NCc4cccs4)ncnc32)cc1 | 18.1% (inactive) |
| Clc1ccc(-n2ncc3c(NCc4ccccn4)ncnc32)cc1 | 5.5% (inactive) |
| c1ccc(N2CCN(c3nc(NCc4ccco4)c4ccccc4n3)CC2)cc1 | 2.5% (inactive) |
| Oc1ccccc1-c1nc(NCc2ccco2)c2ccccc2n1 | -6.1% (inactive) |
| CCN(CC)CCCn1c(C)cc2c(c1=O)C(c1ccc(OC)c(OC)c1OC)C(C#N)=C(N)O2 (centres undefined) | 1.4% (inactive) |
| CCCOc1cccc(C2/C(=C(/O)c3ccccc3)C(=O)C(=O)N2CCN(C)C)c1 (centres undefined) | 2.5% (inactive) |
| O=C(c1coc(=O)c(Br)c1)N1CCOCC1 | 7.3% (inactive) |
| COc1cccc(-c2nc(N3CCCCC3C)c3ccccc3n2)c1O (centres undefined) | -2% (inactive) |
| Cc1nc(NS(=O)(=O)c2ccccc2)sc1NC(=O)OCCN(C)C | 9.6% (inactive) |
| COC(=O)C1=C(N)Oc2cc(C)oc(=O)c2C1c1ccncc1 (centres undefined) | -9.1% (inactive) |
| O=C(O)CCc1nn2cc(-c3ccccc3)nc2[nH]c1=O | -5.8% (inactive) |
| Cc1cc(C)n(CC(=O)c2ccccc2)c(=O)c1C#N | -17.6% (inactive) |
| O=c1[nH]c2sc3c(c2c(=O)n1Cc1ccccc1)CCC3 | 1.3% (inactive) |
| COc1cccc(C2=CC(c3ccc(N(C)C)cc3)n3nnnc3N2)c1 (centres undefined) | -9.6% (inactive) |
| COc1ccc(C2=CC(c3cccc(OC)c3)n3nnnc3N2)cc1 (centres undefined) | -8.6% (inactive) |
| Cc1nc(SC2C=CS(=O)(=O)C2)n[nH]1 (centres undefined) | -8.6% (inactive) |
| CCCCNC1=C(Br)C(=O)CC(C)(C)C1 | -3.7% (inactive) |
| Cn1c(Cn2cnc3ccccc32)nc2ccccc21 | 2.8% (inactive) |
| CC(C(=O)N1CCOCC1)N1C(=O)c2ccccc2C1=O (centres undefined) | -0.7% (inactive) |
| OCCNc1ncnc2c1c(-c1ccccc1)c(-c1ccccc1)n2Cc1ccco1 | 11.5% (inactive) |
| O=c1c(C=NCCCn2ccnc2)c(-c2ccccc2)[nH]n1-c1nc2ccccc2s1 | -4.4% (inactive) |
| CCCOc1cccc(CN2CCCCC2c2cccnc2)c1 (centres undefined) | 0.8% (inactive) |
| CNC(=O)C1CC(=O)N(Cc2ccccc2)C(=Nc2ccc(OC)cc2)S1 (centres undefined) | -6.1% (inactive) |

| Compound | inhibition |
| --- | --- |
| CCCCOC(=O)Nc1ccc(S(=O)(=O)Nc2nc(C)cc(C)n2)cc1 | 6.7% (inactive) |
| CCOc1ccc2nc(SCC(=O)Nc3ncccn3)[nH]c2c1 | -1.3% (inactive) |
| CCCCOC(=O)CCc1nc2ccccc2[nH]1 | 0.2% (inactive) |
| COCCNc1oc(-c2ccc(Cl)cc2)nc1C#N | 2.9% (inactive) |
| CCN(CC)CCCN1C(=O)C(=O)/C(=C(/O)c2ccc(C)cc2)C1c1ccccn1 (centres undefined) | -5.6% (inactive) |
| CCCNc1ncnc2c1cnn2-c1ccc(OC)cc1 | -3.3% (inactive) |
| CCOc1ccc(CC2CC(=O)NC2=O)cc1 (centres undefined) | -9.7% (inactive) |
| Cc1cn([C@H]2C[C@H](N=[N+]=[N-])[C@@H](CO)O2)c(=O)[nH]c1=O | 0.1% (inactive) |
| Cc1cn([C@H]2C=C[C@@H](CO)O2)c(=O)[nH]c1=O | -6.6% (inactive) |
| Cn1cc(C(=O)NCN2CCCCC2)c2ccccc21 | -0.4% (inactive) |
| CC(C)c1nc(NCC2CCCO2)c(C#N)c2c1COC(C)(C)C2 (centres undefined) | 9.3% (inactive) |
| Nc1nnnn1/N=C/c1ccco1 | 8% (inactive) |
| CCc1nc(N2CCCC2)c(C#N)c2c1CCCC2 | 2.4% (inactive) |
| COc1ccc(Nc2oc(-c3cccs3)nc2C#N)cc1 | 9.1% (inactive) |
| COc1ccc(N2CC(=O)N(c3ccc(OC)c(OC)c3)CC2=O)cc1OC | -0.2% (inactive) |
| O=C1CCCN1c1ccc(S(=O)(=O)NCc2ccco2)cc1 | 7.4% (inactive) |
| NC(=O)c1cc(-c2ccccc2)nc(Oc2ccccc2)n1 | 16.2% (inactive) |
| CC(C)Oc1ccc(/C(O)=C2/C(=O)C(=O)N(CCN3CCOCC3)C2c2ccccc2)cc1 (centres undefined) | -8.3% (inactive) |
| CCOc1cc(CN2CCOCC2)cc(C(C)=O)c1 | 3.2% (inactive) |
| Cn1c(N)c(C#N)c(C#N)c1-c1ccccc1 | -0.9% (inactive) |
| CCCCCOC(=O)Cc1c(C)nc(-c2ccccc2)[nH]c1=O | 3.9% (inactive) |
| COc1ccc(C(O)C(CN2CCOCC2)c2ccccc2)cc1 (centres undefined) | -2.1% (inactive) |
| COc1ccc(C(=O)CCN2CCCCCC2)cc1 | -4.7% (inactive) |
| CCCCCCSC1=C(C#N)C(c2ccccc2)CC(=O)N1 (centres undefined) | -7% (inactive) |
| C=C(C)CSC1=C(C#N)C(c2ccsc2)CC(=O)N1 (centres undefined) | 8.6% (inactive) |

| Compound | inhibition |
| --- | --- |
| CN1C2C=C3C(C#N)=C(N)C(C#N)(C#N)[C@@H](c4ccc(Cl)cc4)[C@@H]3C1CC2 (some centres undefined) | 1.6% (inactive) |
| CCOc1cccc(C2C(C#N)=C(N)Oc3cc(C)oc(=O)c32)c1OCC (centres undefined) | -9.9% (inactive) |
| O=C(NCc1cccnc1)NC(C(F)(F)F)C(F)(F)F | -8.9% (inactive) |
| CCC(NC(=O)Nc1nccs1)(C(F)(F)F)C(F)(F)F | -5% (inactive) |
| O=C(NCC(F)(F)F)Nc1nnc(C(F)(F)F)s1 | -6.7% (inactive) |
| CCSc1nnc(NC(=O)NC(CC)(C(F)(F)F)C(F)(F)F)s1 | -11.5% (inactive) |
| CC(NC(=O)Nc1nccs1)(C(F)(F)F)C(F)(F)F | -6.2% (inactive) |
| COCCCn1c(C)nc2c(c1=O)c1nc3ccccc3nc1n2CCc1ccccc1 | 4.1% (inactive) |
| CC1CCCCN1C(=O)C12CCC(C)(/C(=N/O)C1)C2(C)C (centres undefined) | -9.3% (inactive) |
| CCOC(=O)C1=C(N)c2ccccc2CC1C(C)C (centres undefined) | 7% (inactive) |
| COc1cc(C2C(C#N)=C(N)Oc3cc(C)n(CCN4CCOCC4)c(=O)c32)cc(OC)c1OC (centres undefined) | -2.9% (inactive) |
| COc1cccc(C2C(C#N)=C(N)Oc3cc(C)[nH]c(=O)c32)c1OC (centres undefined) | 7.3% (inactive) |
| COc1ccc(-c2cc3nc4n(c(=O)c3s2)CCOC4)cc1 | 4.7% (inactive) |
| COc1cc(NC(=O)NC(C)(C(F)(F)F)C(F)(F)F)cc(OC)c1OC | -6.8% (inactive) |
| OCCOCCNc1ncnc2c1cnn2-c1ccc(Cl)cc1 | 3.8% (inactive) |
| CN1CCN(c2c3c(c(C#N)c4nc5ccccc5n24)CCCC3)CC1 | 4.7% (inactive) |
| CCOC(=O)C1Cc2c([nH]c3ccccc23)C(C)N1 (centres undefined) | -10.3% (inactive) |
| Cc1cc(NC(CC(C)C)C(=O)O)nc(Cc2ccccc2)n1 (centres undefined) | 0.4% (inactive) |
| CC1(C2(O)CC(c3ccccc3)ON2)CCCCC1 (centres undefined) | 13.9% (inactive) |
| CC1CN(C2CCN(S(=O)(=O)c3ccccc3)CC2)CC(C)O1 (centres undefined) | 7.8% (inactive) |
| C(=N\n1cnnc1)/c1ccccn1 | -0.2% (inactive) |
| Cc1cc(-c2cc(-c3ccc(Cl)cc3)nc(N)c2C#N)co1 | 7.7% (inactive) |
| CCOC(=O)CC(=O)CSc1nc(N)c(C#N)c(-c2ccc(Cl)cc2)c1C#N | 9.6% (inactive) |
| CC(=O)c1c(OCC(=O)O)ccc2c(C)cc(=O)oc12 | 6.9% (inactive) |
| c1ccc2c(c1)[nH]c1c(N3CCSCC3)ncnc12 | 29.6% (inactive) |

| Compound | inhibition |
| --- | --- |
| c1ccc(CN2CCN(c3ncnc4c3[nH]c3ccccc34)CC2)cc1 | 28.5% (inactive) |
| Cc1cc(=O)oc(C)c1C(=O)N1CCN(C)CC1 | -1% (inactive) |
| CN(C)CCCN1C(=O)C(O)=C(C(=O)c2cc3ccccc3o2)C1c1ccccc1 (centres undefined) | 0% (inactive) |
| Nc1ccc2oc3ncccc3c(=O)c2c1 | -1.7% (inactive) |
| CC(C)Oc1ccc(/C(O)=C2/C(=O)C(=O)N(CCN(C)C)C2c2ccco2)cc1 (centres undefined) | 5.7% (inactive) |
| COc1ccc2[nH]c3c(N4CCN(Cc5ccc6c(c5)OCO6)CC4)ncnc3c2c1 | -0.5% (inactive) |
| Fc1ccc2[nH]c3c(N4CCN(c5ccccc5)CC4)ncnc3c2c1 | 28.7% (inactive) |
| Cc1ccc2[nH]c3c(N4CCN(Cc5ccc6c(c5)OCO6)CC4)ncnc3c2c1 | 18.7% (inactive) |
| COc1cccc(N2CCN(c3ncnc4c3[nH]c3ccccc34)CC2C)c1 (centres undefined) | 22.3% (inactive) |
| N#CCCSCc1ccc(OCC(=O)O)cc1 | -5.7% (inactive) |
| CCn1cc(C(=O)NCc2ccco2)c(=O)c2cc(F)c(N3CCN(C(=O)c4ccco4)CC3)cc21 | 7.2% (inactive) |
| Cc1cc(C)n(C(=O)CNC(=O)c2cccs2)n1 | 2.3% (inactive) |
| COc1ccccc1NC(=O)C1=C(C)NC(SCC(=O)c2ccc(C)cc2)=C(C#N)C1c1ccco1 (centres undefined) | -6.6% (inactive) |
| CCCCc1ccc(NC(=O)CSC2=C(C#N)C(c3ccco3)C3=C(CCCC3=O)N2)cc1 (centres undefined) | -2.5% (inactive) |
| CCN(CC)C(=O)CSC1=C(C#N)C(c2ccco2)C(C(=O)OCCOC)=C(C)N1 (centres undefined) | -2.1% (inactive) |
| CCc1ccccc1NC(=O)CSC1=C(C#N)C(c2ccc(O)c(OC)c2)C2=C(CCCC2=O)N1 (centres undefined) | -3.3% (inactive) |
| N#CC1=C(SCc2ccccc2)NC2=C(C(=O)CCC2)C1c1ccc2c(c1)OCO2 (centres undefined) | 13.1% (inactive) |
| Cc1ccc(NC(=O)CSC2=C(C#N)C(c3ccco3)C3=C(CCCC3=O)N2)cc1 (centres undefined) | 6.6% (inactive) |
| COCCOC(=O)C1=C(C)NC(SCC(=O)NC(C)(C)C)=C(C#N)C1c1ccco1 (centres undefined) | 9.1% (inactive) |
| CCc1ccc(NC(=O)CSC2=C(C#N)C(c3ccco3)C3=C(CCCC3=O)N2)cc1 (centres undefined) | 3.5% (inactive) |
| Cc1cc(CCC(=O)O)c(C)cc1CCC(=O)O | -4.4% (inactive) |
| NS(=O)(=O)c1ccc(-c2ccc(C=NC3CCS(=O)(=O)C3)o2)cc1 (centres undefined) | 10.2% (inactive) |
| O=C(C1CCCCC1)N1CCCn2c1nc1ccccc12 | 1.8% (inactive) |
| O=C1C2CC=C(Cl)CC2C(=O)N1CNc1ccccn1 (centres undefined) | -4.2% (inactive) |
